Results as given in PubChem BioAssay AID652105 (National Center for Advancing Translational Sciences (NCATS), 2013).
The campaign covered roughly 330,000 compounds. About 4,100 (1.2%) were called active. Not shown: some 2% with an inconclusive outcome. The list comes from a sample in which actives are over-represented; it also holds similar structures and randomly drawn compounds. Unmarked numbers belong to inactive results. The calls were made as follows: active = max response of -50% or lower; inconclusive = between -30% and -50%; inactive = -30% or higher.

molecular target: Phosphatidylinositol 5-phosphate 4-kinase type-2 alpha (Homo sapiens) (UniProt P48426); assay: qHTS for Inhibitors of phosphatidylinositol 5-phosphate 4-kinase (PI5P4K); details: PI5P4Kalpha enzyme, ADP-Glo luminescence, 60 min; stronger effect = lower value; also: value at the top dose of about 77 µM
Sequence (P48426 whole entry, looked up): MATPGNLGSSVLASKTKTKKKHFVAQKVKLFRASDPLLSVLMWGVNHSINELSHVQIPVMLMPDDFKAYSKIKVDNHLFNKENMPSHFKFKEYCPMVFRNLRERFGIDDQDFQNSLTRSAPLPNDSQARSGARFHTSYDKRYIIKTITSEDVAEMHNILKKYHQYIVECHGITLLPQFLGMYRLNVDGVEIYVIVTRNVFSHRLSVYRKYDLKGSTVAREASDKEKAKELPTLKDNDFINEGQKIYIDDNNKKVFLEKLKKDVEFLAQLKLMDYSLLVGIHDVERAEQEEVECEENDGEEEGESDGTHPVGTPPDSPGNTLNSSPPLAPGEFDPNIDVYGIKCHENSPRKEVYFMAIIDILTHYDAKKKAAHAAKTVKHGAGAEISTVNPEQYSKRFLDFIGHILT
Procedure, shortened: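 PI5P4Kalpha ADP-Glo assay; 5 microM ATP final; 60 min RT reaction; HEPES pH 7.4/EGTA/CHAPS, 5% DMSO; controls lacking substrate or enzyme; luminescent end-point.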
% is scaled to controls: 0 for no effect and ±100 for the full control effect.

In order of rising max response:
1. Cc1cccc(C(=O)OCC(=O)Nc2sc3c(c2C#N)CCC3)c1  -29.9%
2. COC(=O)c1cccc(NC(=O)CSc2nc(C)cc(=O)[nH]2)c1  -26.1%
3. Cc1ccc(S(=O)(=O)/N=C2\C=C(NS(=O)(=O)c3ccc(C)cc3)C(=O)c3ccccc32)cc1  -25.4%
4. O=CNc1cc(-c2ccc(C(=O)N3CCOCC3)cc2)cn2c(-c3ccc(F)cc3)cnc12  -15.7%
5. COc1ccc(Br)cc1/C=N/Nc1ccc(S(=O)(=O)Nc2ccccc2C(=O)O)cc1[N+](=O)[O-]  -15.6%
6. Nc1c(N(Cc2ccco2)C(=O)c2cccc(F)c2)c(=O)[nH]c(=O)n1Cc1ccccc1  -14.9%
7. Fc1cccc(Cc2c(-c3cccc(Cl)c3)nc3ccc(Br)cn23)c1  -13.9%
8. CC(=O)Nc1cc(-c2ccc(N3CCN(C)CC3)cc2)cn2c(-c3ccc(F)cc3)cnc12  -9.82%
9. CC(C)NC(=O)NC(=O)COC(=O)c1ccc(NC(=O)CC#N)cc1  -8.69%
10. Cc1ccccc1C1=NC(C(F)(F)F)(C(F)(F)F)c2c(n(-c3ccc(F)cc3)c(=O)[nH]c2=O)N1  -8.19%
11. O=C(NCc1cccc(C(F)(F)F)c1)c1ccc2sc(COCCO)nc2c1  -7.68%
12. COc1cc(O)c2c(=O)c3c(O)c(O)ccc3oc2c1OC  -7.12%
13. COc1cccc(-c2nc3nc(C)cc(C)n3c2NC2CCCCC2)c1  -7.02%
14. CCOC(=O)/C=c1\s/c(=C\c2ccccc2OC)c(=O)n1CC(=O)N1CCOCC1  -6.89%
15. CC(=O)c1c(C)[nH]c(C(=O)OCC(=O)Nc2sc3c(c2C#N)CCCC3)c1C  -6.62%
16. CCc1nc2c(OCc3ccc(C(=O)OC)cc3)cccn2c1N(C)C(=O)C(C)C  -5.01%
17. Clc1ccccc1Nc1nc(NCc2cccs2)nc2ccsc12  -4.54%
18. COc1ccc(Cc2nnc(NS(=O)(=O)Cc3ccccc3)s2)cc1  -3.92%
19. O=C1OCCOC2CCCc3oc(-c4ccccc4)c1c32 (stereo not drawn)  -3.14%
20. CSc1ncnc2c1ncn2CCCNCC(C)c1ccccc1 (stereo not drawn)  -2.55%
21. COc1ccc(NC(=O)C2Cc3c(-c4ccc(Cl)cc4)ccnc3O2)cc1 (stereo not drawn)  -2.22%
22. NC(Cc1ccc(F)cc1)c1csc(Nc2nncc3ccccc23)n1 (stereo not drawn)  -1.97%
23. O=S1(=O)CC(N2CCN(CCO)CC2)CN1Cc1cn(Cc2ccc(Cl)cc2)nn1 (stereo not drawn)  -1.75%
24. Cc1ccc(CNC(=O)c2cccc3c2C(=O)c2ccc(N4CCC(C)CC4)cc2S3(=O)=O)cc1  -1.75%
25. COc1ccc(C(O)c2nc(-c3ccc4c(c3)OCO4)cs2)cc1 (stereo not drawn)  -1.53%
26. CCCCC(=O)N(C)c1c(CC)nc2c(OCc3ccc(S(C)(=O)=O)cc3)cccn12  -1.42%
27. CC(=O)N1Cc2cc(C(=O)NCc3cccc(F)c3)nc(-c3cccc(C4=CCCC4)c3)c2[C@H]1CCO  -1.08%
28. CCOc1ccc(NC(=O)CCNC(=O)c2ccc(Br)cc2)cc1  -0.675%
29. CC(=O)OCC(C)n1c(=O)c2ccccc2n1C(C)=O (stereo not drawn)  -0.324%
30. CC(=O)C1=CCC(c2ccccc2)N(S(=O)(=O)c2ccc(C)cc2)C1 (stereo not drawn)  -0.133%
31. O=C1NC[C@H](CCCCN2C[C@H](Cc3ccc(O)cc3)N(CC3CCCCC3)C(=O)C2=O)N(CCc2ccccc2)C1=O  -0.0714%
32. CC1=C(C(=O)N(C(C)C)C(C)C)CC(CC(=O)NCCCCc2ccccc2)C(=O)N1CCC1=CCCCC1 (stereo not drawn)  -0.015%
33. Cc1ccc(-c2c(N)nc3ncccn23)cc1  0.002%
34. COc1ccc(-c2cc(=O)c3c(O)cc(O[C@@H]4O[C@H](CO[C@@H]5O[C@@H](C)[C@H](O)[C@@H](O)[C@H]5O)[C@@H](O)[C@H](O)[C@H]4O)cc3o2)cc1O  0.0751%
35. CC(C)[C@H](NC(=O)c1ccccc1F)C(=O)Nc1cccc(S(=O)(=O)N2CCOCC2)c1  0.136%
36. COc1cc(/C=N/NC(=O)c2ccc(N3CCCC3=O)cc2)ccc1O  0.256%
37. Cc1ccc(NS(=O)(=O)c2ccc(N/N=C/c3ccccc3OCC(=O)O)c([N+](=O)[O-])c2)c(C)c1  0.282%
38. COc1ccc(C2CC(c3ccc([N+](=O)[O-])cc3)=NN2C(C)=O)cc1 (stereo not drawn)  0.372%
39. COC(=O)C[C@H]1C=C[C@@H](NS(=O)(=O)c2ccc(C)cc2)[C@@H](CO)O1  0.772%
40. CN1C2CCC1CC(NC(=O)c1ccc([N+](=O)[O-])cc1)C2 (stereo not drawn)  0.848%
41. CCOC(=O)c1ccc2c(c1)nc(C)n2CC  0.903%
42. Cc1noc(C)c1-c1ccc(C(=O)NCc2ccncc2)c2occc12  1.04%
43. CCOc1cc(/C=N/NC(=O)c2cc(-c3ccccc3)nc3ccccc23)ccc1O  1.21%
44. O=C1c2ccccc2S(=O)(=O)c2cc(N3CCN(c4ccccn4)CC3)ccc21  1.24%
45. CC1(C(=O)NCc2ccc3c(c2)OCO3)CCN1C(=O)Cc1cccc2ccccc12 (stereo not drawn)  1.27%
46. O=C(COc1ccc(Br)cc1)OCC(=O)c1ccc[nH]1  1.45%
47. COc1cccc(/C=C2\SC(=S)N(CCCC(=O)N3CCOCC3)C2=O)c1  1.86%
48. O=C1C=C(NS(=O)(=O)c2ccccc2)C(=O)c2ccccc21  1.96%
49. COc1cc(/C=C2\C(=N)N3N=C(CC(=O)N4CCOCC4)SC3=NC2=O)cc(OC)c1OC  1.99%
50. COc1ccc(NC(=O)c2cc(-c3cc(OC)c(OC)c(OC)c3)nc3ccccc23)c(OC)c1  2.36%
51. CN(C)c1cccc(NC(=O)c2ccc(-c3ccc(F)c(F)c3)c3ccoc23)c1  2.45%
52. CC1(C(=O)Nc2ccc3c(c2)OCCO3)CCN1C(=O)Cc1cc(F)ccc1F (stereo not drawn)  2.77%
53. Cc1[nH]c2ccccc2c1C(=O)c1cc([C@H](NC(=O)OC(C)(C)C)C(C)C)sc1N  2.87%
54. CCCCNC(=O)C[C@@H]1C[C@@]2(C(=O)OCC)CCC=C2N(Cc2cccc3ccccc23)C1=O  3.26%
55. CNc1cc(-c2c(OC)cccc2OC)ncn1  3.83%
56. C[C@H]1NS(=O)(=O)c2cc(Cl)ccc2O[C@@H]1c1ccccc1  4.12%
57. O=C(Cc1cccs1)Nc1nnc(SCc2ccc(F)cc2)s1  6.84%
58. COC(=O)[C@]12CCCCC=C1N(CCC1=CCCCC1)C(=O)[C@H](CC(=O)NCC1CCCCC1)C2  7.3%
59. CCOC(=O)C1=CCC(c2ccc(F)cc2)N(S(=O)(=O)c2ccc(C)cc2)C1 (stereo not drawn)  8.18%
60. CCOP(=O)(OCC)C(Cc1ccccc1)N=C(c1ccccc1)c1ccccc1 (stereo not drawn)  10.7%
61. CCC(=O)N1CCC(C)(C(=O)Nc2cc(OC)c(OC)c(OC)c2)C1 (stereo not drawn)  10.8%
62. CCOC(=O)c1ccn(S(=O)(=O)c2ccc(C)cc2)c1-c1ccccc1  12.7%
63. O=C(OCc1ccccc1)N1CCC2CC1c1ccc(-c3ccc4c(c3)OCO4)cc12 (stereo not drawn)  14.4%
64. COc1ccc(-c2cc(C(=O)N(C)Cc3ccccc3)c3ccccc3n2)cc1  15.4%
65. O[C@H]1C[C@H](c2ccc(Cl)cc2)N(Cc2cccs2)C[C@@H]1n1cc(C2CC2)nn1  16.1%
66. OC(c1ccc(F)cc1)c1ncc(-c2cccc(C(F)(F)F)c2)[nH]1 (stereo not drawn)  16.6%
67. CC1(C(=O)Nc2cccc3c2CCCC3)CCN1C(=O)C1(c2ccccc2)CC1 (stereo not drawn)  20.1%

`COc1ccc(-c2cc(C(=O)Nc3ccccc3O)c3ccccc3n2)cc1` was tested, and the max response was -106% (active).
In the case of `COc1cccc(/C=N/Nc2ccc(S(=O)(=O)Nc3ccccc3C(=O)O)cc2[N+](=O)[O-])c1O`, the max response is reported as -74.4% (active).
For `O=c1[nH]c(=O)n(Cc2ccco2)c2c1C(C(F)(F)F)(C(F)(F)F)N=C(c1ccco1)N2`, the max response was -76.9% (active).
`COc1ccc(Cc2nnc(NC(=O)Cc3cccs3)s2)cc1` was tested, and the max response was -87.6% (active).
With `O=C1C(Cl)=C(Oc2ccccc2)C(=O)c2ccccc21` the max response was -95.6% (active).
For `N#CCC(=O)Nc1ccc(C(=O)OCC(=O)Nc2sc3c(c2C#N)CCCC3)cc1`, the max response was -64.2% (active).
In the case of `CCOc1ccc(NC(=O)c2ccc(NC(=O)COC(=O)c3ccc(NC(=O)CC#N)cc3)cc2)cc1`, the max response is reported as -67.8% (active).
For `COc1ccc(S(=O)(=O)/N=C2\C=C(NS(=O)(=O)c3ccccc3)C(=O)c3ccccc32)cc1`, the max response was -64.4% (active).
`CCOC(=O)c1sc(=S)n2c1[nH]c(=O)c1ccc(C(=O)OC)cc12` was tested, and the max response was -52.6% (active).
`COc1c(O)cc2oc(-c3ccc(O)c(O)c3)cc(=O)c2c1O` was tested, and the max response was -59.1% (active).
For `CC1CCN(c2ccc3c(c2)S(=O)(=O)c2cc(C(=O)O)ccc2C3=O)CC1`, the max response was -56.6% (active).
In the case of `CC(=O)N1CC[n+]2c(-c3ccc([N+](=O)[O-])cc3)csc21`, the max response is reported as -61% (active).
In the case of `C[C@@H]1C[C@@H]2O[C@H]2/C=C\C=C\C(=O)Cc2c(Cl)c(O)cc(O)c2C(=O)O1`, the max response is reported as -50.5% (active).
`COC1=C/C(=C/c2c(N)n3nc(CC(=O)N4CCOCC4)sc3nc2=O)C=CC1=O` was tested, and the max response was -79.3% (active).
In the case of `C=CCC1=C/C(=C\c2c(N)n3nc(CC(=O)N4CCOCC4)sc3nc2=O)C=C(OC)C1=O`, the max response is reported as -61.1% (active).
With `COc1ccc(C(=O)Nc2ccccc2C(=O)N/N=C/c2ccc(O)c(OC)c2)cc1` the max response was -50.7% (active).
